Results reported in PubChem BioAssay AID372 (MTDP, 2006).
Values joined by “and” are separate entries in the source; they are usually repeats but may differ in a detail not shown here. Equal values may be shown once. In all, about 100,000 compounds went through this assay and about 770 (0.77%) were called active. The entries come from a sample that favours actives as a whole. Unmarked numbers belong to inactive results. No stated cut-off is given here; in the data, active means inhibition above about 50%; inactive means the rest.

These compounds were tested against Gag-Pol polyprotein (Human immunodeficiency virus type 1 group M subtype B (isolate HXB2)) (UniProt P04585) (assay: RNase H inhibition, HIV 1 Gag Pol polyprotein, FRET biochemical assay, screening (AID 372)). Settings: HIV-1 RT RNase H, FRET RNA/DNA substrate fluorescence; at 10 µM; hits give high values.

| SMILES | inhibition |
| --- | --- |
| C=CCN1C(=O)/C(=C\c2ccc(C)o2)C(=O)NC1=S | 13% |
| CSc1ccc(CN2CCN(c3ccccc3C)CC2)cc1 | 7% |
| O=C1NC(=S)NC(=O)C1=Cc1ccc(-c2ccc(C(=O)O)cc2)o1 | 14% |
| O=C1NC(=O)N(c2cccc(Br)c2)C(=O)/C1=C/c1ccco1 | 19% |
| N#CC(C#N)=Cc1ccc(Cl)cc1Cl | 3% |
| COc1cc(OC)c(OC)cc1C=C(C#N)C#N | 4% |
| COc1cc(/C=C(\C)[N+](=O)[O-])cc(OC)c1OC | 4% |
| Cc1ccc(C2c3c(c4ccccc4oc3=O)Oc3c2c(=O)oc2ccccc32)cc1 | 11% |
| O=C1NC(=O)N(Cc2ccccc2)C(=O)/C1=C/c1ccc(O)c(O)c1 | 11% |
| Clc1ccc(N2CCN(CCc3ccccc3)CC2)cc1 | 14% |
| COc1ccc(CN2CCN(CCO)CC2)c(OC)c1 | 9% |
| CC(C)OC(=O)N1CCN(/C(N)=N/[N+](=O)[O-])CC1 | 7% |
| COc1ccc(Br)cc1CN1CCN(C(=O)COc2ccc3ccccc3c2)CC1 | 42% |
| CCOc1ccc(N2C(=O)CC(=O)NC2=S)cc1 | 11% |
| Cc1ccc(C)c(COc2cc(C)cc3oc(=O)c4c(c23)CCC4)c1 | 0% |
| CC12CCC3C(CC=C4CC(O)CCC43C)C1C/C(=C\c1ccc([N+](=O)[O-])cc1)C2=O (centres undefined) | 55% (active) |
| COc1ccc(Br)cc1CN1CCN(C(=O)COc2ccc(Cl)cc2)CC1 | 52% (active) |
| O=C1NC(=O)N(Cc2ccco2)C(=O)/C1=C\c1ccc(-c2cccc([N+](=O)[O-])c2)o1 | 57% (active) |
| CCOC(=O)C1=C(C)OC(N)=C(C(=O)OCCOC)C12C(=O)Nc1ccccc12 (centres undefined) | 0% |
| Cc1cc(-c2ccc(C=C3C(=O)NC(=S)NC3=O)o2)cc([N+](=O)[O-])c1C | 35% |
| O=C1NC(=S)NC(=O)C1=Cc1cccc(OS(=O)(=O)c2ccc3ccccc3c2)c1 | 53% (active) |
| C=CCN1C(=O)NC(=O)/C(=C/c2ccc(O)c(O)c2)C1=O | 60% (active) |

| SMILES | inhibition |
| --- | --- |
| O=C1NC(=S)NC(=O)C1=Cc1ccc(-c2ccc(Cl)c(Cl)c2)o1 | 0% |
| N/C(=N\[N+](=O)[O-])N/N=C\c1ccc(-c2ccc([N+](=O)[O-])cc2)o1 | 28% |
| CN1C(=O)NC(=O)/C(=C/c2ccc(-c3ccc([N+](=O)[O-])cc3Br)o2)C1=O | 26% |
| O=C1NC(=S)N(c2cccc(Br)c2)C(=O)/C1=C/c1ccco1 | 98% (active) |
| COc1cc(/C=C2\C(=O)NC(=O)N(c3ccccc3)C2=O)c([N+](=O)[O-])cc1OC | 5% |
| O=C1NC(=S)NC(=O)C1=Cc1ccc(-c2ccc(C(=O)O)c(Cl)c2)o1 | 17% |
| COc1cccc(C=C2C(=O)NC(=S)NC2=O)c1 | 7% |
| Cc1ccc(OCCn2cc(/C=C3/C(=O)NC(=O)N(Cc4ccco4)C3=O)c3ccccc32)cc1 | 52% (active) |
| CN1C(=O)C(Cc2c[nH]c3ccccc23)C(=O)N(C)C1=O | 0% |
| COc1ccc(OCC(=O)Nc2ccc(Br)cc2C(=O)c2ccccc2)cc1 | 51% (active) |
| N/C(=N\[N+](=O)[O-])N/N=C\c1ccc(-c2ccc(Cl)c([N+](=O)[O-])c2)o1 | 56% (active) |
| Cc1ccc(-n2c(C)cc(/C=C3/C(=O)NC(=O)N(Cc4ccco4)C3=O)c2C)cc1 | 16% |
| C=CCN1C(=O)NC(=O)C(=Cc2cccn2C)C1=O | 0% |
| O=C(O)c1cn(Cc2ccccc2)c2ccccc12 | 8% |
| COc1ccc(C2c3c(c4ccccc4oc3=O)Oc3c2c(=O)oc2ccccc32)cc1Cn1nc(C)c([N+](=O)[O-])c1C | 16% |
| Cc1ccccc1-n1c(/C=C/c2ccc(Br)cc2)nc2ccccc2c1=O | 3% |
| Cc1cccc(-n2c(/C=C/c3ccco3)nc3ccccc3c2=O)c1 | 4% |
| O=C(COc1ccc2ccccc2c1)N1CCN(Cc2ccc3c(c2)OCO3)CC1 | 17% |
| Cc1cc(OCc2ccc(Cl)cc2)c2c3c(c(=O)oc2c1)CCC3 | 3% |
| Cn1cccc1/C=C1/C(=O)NC(=S)N(c2ccc(Cl)cc2)C1=O | 41% |
| C=CCOC(=O)C1=C(C)OC(N)=C(C(=O)OCC)C12C(=O)Nc1ccccc12 (centres undefined) | 2% |
| CN1C(=O)NC(=O)/C(=C/c2ccc(-c3cccc([N+](=O)[O-])c3)o2)C1=O | 14% |

| SMILES | inhibition |
| --- | --- |
| O=Cc1cn(Cc2c(Cl)cccc2Cl)c2ccccc12 | 34% |
| CC12CCC3C(CC=C4CC(O)CCC43C)C1C/C(=C\c1ccc(F)cc1)C2=O (centres undefined) | 11% |
| O=C1NC(=S)NC(=O)C1=Cc1ccc(-c2ccc(Br)c(Cl)c2)o1 | 54% (active) |
| COc1ccc(O)c(CN2CCN(c3ccccc3OC)CC2)c1 | 3% |
| O=C1NC(=S)NC(=O)C1=Cc1ccc(OCc2ccc(Br)cc2)cc1 | 59% (active) |
| N#CC(C#N)=Cc1ccc(C(F)(F)F)cc1 | 1% |
| O=c1c2ccccc2nc(-c2ccccn2)n1-c1ccc(Cl)cc1 | 4% |
| O=C(c1cccs1)C1CN2CCC1CC2 (centres undefined) | 0% |
| O=[N+]([O-])c1ccc(N2CCCC2)c(F)c1Br | 34% |
| Cc1cccc(-n2c(/C=C3\C(=O)Nc4ccccc43)nc3ccc(I)cc3c2=O)c1 | 15% |
| CCOc1cccc(=[O+]CC)c2c(C)oc(C)c12 | 2% and 12% |
| Cc1ccccc1CN1CCN(C(=O)COc2ccc3ccccc3c2)CC1 | 42% |
| CCN1C(=O)/C(=C/c2cccn2C)C(=O)NC1=S | 51% (active) |
| O=C(COc1ccc2ccccc2c1)N1CCN(Cc2ccc([N+](=O)[O-])cc2)CC1 | 13% |
| CN1C(=O)C(=Cc2ccc(N3CCCCCC3)o2)C(=O)N(C)C1=S | 26% |
| O=C1NC(=O)C(=Cc2ccccc2F)C(=O)N1 | 3% |
| C/C(=C\c1ccc(Cl)cc1Cl)[N+](=O)[O-] | 51% (active) |
| Cc1ccc(-c2ccc(C=C3C(=O)NC(=S)NC3=O)o2)c(Br)c1 | 36% |
| COc1ccc(N2C(=O)/C(=C\c3ccoc3)C(=O)NC2=S)cc1 | 44% |
| O=C1NC(=S)NC(=O)C1=Cc1ccc(-c2cc(Cl)ccc2Cl)o1 | 0% |
